Laboratory results taken from PubChem BioAssay (NCATS).
Inconclusive results are not listed. A call without a number means that no potency is given here. Active and inactive are the calls of the source. Calls come from the whole dose curve; as a rule, active = well fitted inhibition curve with a large enough effect; inconclusive = small, poorly fitted or top-dose-only effect; inactive = flat fitted curve, though single readings scatter.

Assay: P-glycoprotein substrates identified in KB-8-5-11 adenocarcinoma cell line, qHTS therapeutic library screen (AID 1346987); note: nearly all actives have a fitted effect of over 65% in size
Conditions: KB-8-5-11 (P-gp overexpressing) viability, CellTiter-Glo, 72 h; series mostly up to 44.5 µM
How it was run: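 Compounds are pinned in dose-response onto KB-8-5-11 cells (500 cells/well, colchicine-free medium) and left 72 h at 37 degree C. CellTiter-Glo luminescence then yields AC50 values.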
Potency is the fitted concentration of half-maximal effect.

| SMILES | Potency | activity change, negative = cytotoxicity |
| --- | --- | --- |
| CC(C)=CCC[C@](C)(O[C@@H]1O[C@H](CO[C@@H]2OC[C@@H](O)[C@H](O)[C@H]2O)[C@@H](O)[C@H](O)[C@H]1O)[C@H]1CC[C@]2(C)[C@@H]1[C@H](O)C[C@@H]1[C@@]3(C)CC[C@H](O[C@@H]4O[C@H](CO)[C@@H](O)[C@H](O)[C@H]4O)C(C)(C)[C@@H]3CC[C@]12C | inactive | – |
| CCC(CC)(NC(=O)C(C)C)C(=O)N[C@@H](CCCN=C(N)N)C(=O)NC1(C(=O)NC(c2ccc(F)cc2)c2ccc(F)cc2)CCCC1 | inactive | – |
| Cc1nc2c(C(F)(F)F)cccc2nc1-c1ccc(-c2cccc(S(C)(=O)=O)c2)cc1 | inactive | – |
| O=C(Nc1cc(C(F)(F)F)cc(C(F)(F)F)c1)c1cnc(Cl)nc1C(F)(F)F | 16.4 µM (active) | – |
| C=C1C(=O)O[C@@H]2C=C(COC(C)=O)CC/C=C(\CO)CC[C@@H]12 | inactive | – |
| CC1(C)CCCC2(C)C1C(=O)C=C(C(=O)O)C2(O)C(=O)O (centres undefined) | inactive | – |
| COc1c(C)cnc(Cn2cc(C#CCC(C)(C)O)c3c(Cl)nc(N)nc32)c1C | 0.0326 µM (active) | – |
| CC(=O)O[C@@H]1C[C@]2(C)[C@@]3(CCC4[C@@]5(C)CC[C@H](O[C@@H]6O[C@H](C(=O)O)[C@@H](O)[C@H](OC7OC(CO)C(O)C(O)[C@H]7O[C@@H]7O[C@@H](C)[C@H](O)[C@@H](O)[C@H]7O[C@@H]7OC[C@](O)(CO)[C@H]7O)[C@H]6OC6OC(CO)C(O)C(O)C6O)C(C)(C)C5CC[C@]42C)OC[C@@]12CCC(C)(C)CC23 (some centres undefined) | – | -11.3% [at 9.29 µM] (inactive) |
| CC(C)NC(=O)COc1cccc(-c2nc(Nc3ccc4[nH]ncc4c3)c3ccccc3n2)c1 | 8.2 µM (active) | – |
| CN(C)CC#CCCC(=O)C(O)(c1ccccc1)C1CCC1 (centres undefined) | inactive | – |
| CC(C)(C)c1ccc(-c2nc3c(N4CCN(Cc5ccc6nccnc6c5)CC4)cccc3[nH]2)cc1 | 13 µM (active) | – |
| CC(C)c1ccc(NC(=O)Cn2cnc3c2c(=O)n(C)c(=O)n3C)cc1 | inactive | – |
| C=CC(=O)Nc1ccc2ncnc(Nc3cccc(Br)c3)c2c1 | 8.2 µM (active) | – |
| C[C@@H](O[C@H]1OCCN(Cc2nn(P(=O)(O)O)c(=O)[nH]2)[C@H]1c1ccc(F)cc1)c1cc(C(F)(F)F)cc(C(F)(F)F)c1 | inactive | – |
| C=C1CC2[C@@]3(C)C=CC(=O)C(C)(C)C3=C(O)C(=O)[C@@]2(C)C2(C(=O)OC)C(=O)C(C)OC(=O)[C@@]12C (some centres undefined) | 8.93 µM (active) | – |
| Cc1c(C2=CCN(C(=O)N(C)C(C)C)CC2)nnn1-c1cccnc1F | inactive | – |
| CC(O)C(C)n1ncn(-c2ccc(N3CCN(c4ccc(OCC5COC(Cn6cncn6)(c6ccc(Cl)cc6Cl)O5)cc4)CC3)cc2)c1=O (centres undefined) | 14.6 µM (active) | – |

| SMILES | Potency | activity change, negative = cytotoxicity |
| --- | --- | --- |
| CCCn1ncc(CN2CCCC(C(=O)c3cccc(OC(C)C)c3)C2)c1C (centres undefined) | inactive | – |
| C#CCCCn1cc(-c2cccc3c2N[C@H](C)CC(=O)N3)cn1 | 1.46 µM (active) | – |
| C=C1C(=O)OC2/C=C(\C)CC/C=C(\C)CC(OC(C)=O)C12 (centres undefined) | inactive | – |
| C=C1C(=O)OC2/C=C(\CO)CC/C=C(\C=O)C(O)C(OC(=O)C(C)CC)C12 (centres undefined) | inactive | – |
| O=c1[nH]cnc2c([C@@H]3N[C@H](CO)[C@@H](O)[C@H]3O)c[nH]c12 | inactive | – |
| COC1C=C(C)C(O)(CO)C2(C)CCCC(C)(C)C12 (centres undefined) | inactive | – |
| COc1ccc2nc3n[nH]c(C)c3c(NCCOCCO)c2c1 | inactive | – |
| CC(NCCCc1cccc(C(F)(F)F)c1)c1cccc2ccccc12 (centres undefined) | inactive | – |
| Cc1cc(NC(=O)NCCN2CCC(O)(Cc3ccccc3)CC2)c2ccccc2n1 | inactive | – |
| CCC1C(=O)N(C)c2cnc(Nc3ccc(C(=O)NC4CCN(C)CC4)cc3OC)nc2N1C1CCCC1 (centres undefined) | 0.231 µM (active) | – |
| CC(C)(C)c1ccc(C(=O)Nc2cn3cc(-n4ccnc4)ccc3n2)cc1 | inactive | – |
| C=CS(=O)(=O)O | inactive | – |
| Cn1ccc(NC(=O)c2cc(Oc3ccc(C(=O)N4CCC4)c(F)c3)c3c(c2)OC(C)(C)C3)n1 | inactive | – |
| CCCN(CCc1ccsc1)C1CCc2c(O)cccc2C1 (centres undefined) | inactive | – |
| CN(C)CCOC(C)(c1ccccc1)c1ccc(Cl)cc1 (centres undefined) | 16.4 µM (active) | – |
| CC1(C(=O)Nc2ccc(F)nc2)CCCN1c1nc(Nc2cc(C3CC3)[nH]n2)c2cccn2n1 (centres undefined) | 2.31 µM (active) | – |
| CCc1c[nH]c2ncnc(N3CC[C@](N)(CNC(=O)c4ccc(F)cc4F)C3)c12 | inactive | – |
